# Measured values published in the supplement of paper PMC8728848.
# The full list was thinned out, with the strongest signals kept by preference.
# B1: Apa (Mycobacterium tuberculosis), Rv1860 (protein)
# chain: MHQVDPNLTRRKGRLAALAIAAMASASLVTVAVPATANADPEPAPPVPTTAASPPSTAAAPPAPATPVAPPPPAAANTPNAQPGDPNAAPPPADPNAPPPPVIAPNAPQPVRIDNPVGGFSFALPAGWVESDAAHFDYGSALLSKTTGDPPFPGQPPPVANDTRIVLGRLDQKLYASAEATDSKAAARLGSDMGEFYMPYPGTRINQETVSLDANGVSGSASYYEVKFSDPSKPNGQIWTGVIGSPAANAPDAGPPQRWFVVWLGTANNPVDKGAAKALAESIRPLVAPPPAPAPAPAEPAPAPAPAGEVAPTPTTPTPQRTLPA
# B2: CFEM-CGl (Candida glabrata), Q6FRS0 (protein)
# chain: VLATPPACLLACVAQVSKQSSQCHTLNQVGCFCENENTAIKNCLDSICPNGNSDAAYTAFKNSCGDVGKAVASV
# Columns and labels:
# Test in all cases: glycan array binding signal (z-score within array); higher = stronger binding
# Details in all cases: glycan notation: IUPAC condensed, linker removed
# [1] = biological target: Glc(b1-6)Glc
# Procedure, shortened: (§1)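 The binding signal is a Z-score computed within each array. Data were drawn from 3228 arrays in the Consortium for Functional Glycomics database, restricted to those with a known protein sequence. Scores were averaged over arrays of the same protein sequence at different concentrations or buffers, and over linkers, and negative values can be taken as non-binding.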
# [2] = biological target: GlcNAc(b1-2)Man(a1-3)[GlcNAc(b1-4)][GlcNAc(b1-2)Man(a1-6)]Man(b1-4)GlcNAc(b1-4)[Fuc(a1-6)]GlcNAc
# Procedure, shortened: as §1
# [3] = biological target: GlcNAc(b1-2)[GlcNAc(b1-4)]Man(a1-3)[GlcNAc(b1-2)Man(a1-6)]Man(b1-4)GlcNAc(b1-4)GlcNAc
# Procedure, shortened: as §1
# [4] = biological target: GlcNAc(b1-2)[GlcNAc(b1-4)]Man(a1-3)[GlcNAc(b1-4)][GlcNAc(b1-2)[GlcNAc(b1-6)]Man(a1-6)]Man(b1-4)GlcNAc(b1-4)[Fuc(a1-6)]GlcNAc
# Procedure, shortened: as §1
# [5] = biological target: GlcNAc(b1-3)Gal(b1-4)GlcNAc(b1-3)[GlcNAc(b1-3)Gal(b1-4)GlcNAc(b1-3)]GalNAc
# Procedure, shortened: as §1
# [6] = biological target: GlcNAc(b1-3)[GlcNAc(b1-6)]GalNAc
# Procedure, shortened: as §1
# [7] = biological target: GlcNAc(b1-6)Gal(b1-4)GlcNAc
# Procedure, shortened: as §1
# [8] = biological target: GlcNAc(b1-6)GalNAc
# Procedure, shortened: as §1
# [9] = biological target: Man(a1-2)Man(a1-6)[Man(a1-3)]Man(a1-6)[Man(a1-2)Man(a1-2)Man(a1-3)]Man
# Procedure, shortened: as §1
# [10] = biological target: Man(a1-6)Man
# Procedure, shortened: as §1
# [11] = biological target: MurNAc(b1-4)GlcNAc
# Procedure, shortened: as §1
# [12] = biological target: Neu5Ac(a2-3)Gal(b1-3)[GlcNAc(b1-6)]GalNAc
# Procedure, shortened: as §1
# [13] = biological target: Neu5Ac(a2-3)Gal(b1-4)GlcNAc(b1-2)Man(a1-3)[Neu5Ac(a2-3)Gal(b1-4)GlcNAc(b1-2)Man(a1-6)]Man(b1-4)GlcNAc(b1-4)GlcNAc
# Procedure, shortened: as §1
# [14] = biological target: Neu5Ac(a2-3)Gal(b1-4)GlcNAc(b1-2)Man(a1-3)[Neu5Ac(a2-3)Gal(b1-4)GlcNAc(b1-2)Man(a1-6)]Man(b1-4)GlcNAc(b1-4)[Fuc(a1-6)]GlcNAc
# Procedure, shortened: as §1
# [15] = biological target: Neu5Ac(a2-3)Gal(b1-4)GlcNAc(b1-2)Man(a1-3)[Neu5Ac(a2-6)Gal(b1-4)GlcNAc(b1-2)Man(a1-6)]Man(b1-4)GlcNAc(b1-4)GlcNAc
# Procedure, shortened: as §1
# [16] = biological target: Neu5Ac(a2-3)Gal(b1-4)[Fuc(a1-3)]GlcNAc(b1-6)[Neu5Ac(a2-3)Gal(b1-3)]GalNAc
# Procedure, shortened: as §1
# [17] = biological target: Neu5Ac(a2-3)Gal6S(b1-4)GlcNAc
# Procedure, shortened: as §1
# [18] = biological target: Neu5Ac(a2-3)Gal6S(b1-4)[Fuc(a1-3)]GlcNAc
# Procedure, shortened: as §1
# [19] = biological target: Neu5Ac(a2-6)Gal(b1-4)GlcNAc(b1-2)Man(a1-3)[Neu5Ac(a2-3)Gal(b1-4)GlcNAc(b1-2)Man(a1-6)]Man(b1-4)GlcNAc(b1-4)GlcNAc
# Procedure, shortened: as §1
# [20] = biological target: Neu5Ac(a2-6)Gal(b1-4)GlcNAc(b1-3)Gal(b1-4)GlcNAc(b1-6)[Gal(b1-3)]GalNAc
# Procedure, shortened: as §1
# [21] = biological target: Neu5Ac(b2-6)GalNAc
# Procedure, shortened: as §1
# [22] = biological target: Neu5Gc(a2-3)Gal(b1-4)Glc
# Procedure, shortened: as §1
# [23] = biological target: Fuc(a1-2)Gal(b1-3)GalNAc(a1-3)[Fuc(a1-2)]Gal(b1-4)Glc
# Procedure, shortened: as §1
# [24] = biological target: Fuc(a1-2)Gal(b1-3)GlcNAc(b1-2)Man(a1-3)[Fuc(a1-2)Gal(b1-3)GlcNAc(b1-2)Man(a1-6)]Man(b1-4)GlcNAc(b1-4)[Fuc(a1-6)]GlcNAc
# Procedure, shortened: as §1
# [25] = biological target: Fuc(a1-2)Gal(b1-4)GlcNAc(b1-3)Gal(b1-4)GlcNAc
# Procedure, shortened: as §1
# [26] = biological target: Fuc(a1-2)Gal(b1-4)GlcNAc(b1-3)Gal(b1-4)GlcNAc(b1-2)Man(a1-3)[Fuc(a1-2)Gal(b1-4)GlcNAc(b1-3)Gal(b1-4)GlcNAc(b1-2)Man(a1-6)]Man(b1-4)GlcNAc(b1-4)GlcNAc
# Procedure, shortened: as §1
# [27] = biological target: Fuc(a1-2)Gal(b1-4)GlcNAc(b1-3)GalNAc
# Procedure, shortened: as §1
# [28] = biological target: Fuc(a1-2)Gal(b1-4)GlcNAc(b1-6)GalNAc
# Procedure, shortened: as §1
# [29] = biological target: Fuc(a1-2)Gal(b1-4)GlcNAc6S
# Procedure, shortened: as §1
# [30] = biological target: Fuc(a1-2)[GalNAc(a1-3)]Gal(b1-3)GalNAc(a1-3)[Fuc(a1-2)]Gal(b1-4)GlcNAc
# Procedure, shortened: as §1
# [31] = biological target: Fuc(a1-2)[GalNAc(a1-3)]Gal(b1-4)GlcNAc(b1-2)Man(a1-3)[Fuc(a1-2)[GalNAc(a1-3)]Gal(b1-4)GlcNAc(b1-2)Man(a1-6)]Man(b1-4)GlcNAc(b1-4)[Fuc(a1-6)]GlcNAc
# Procedure, shortened: as §1
# [32] = biological target: Fuc(a1-2)[GalNAc(a1-3)]Gal(b1-4)[Fuc(a1-3)]GlcNAc(b1-3)GalNAc
# Procedure, shortened: as §1
# [33] = biological target: Fuc(a1-3)[Gal(b1-4)]GlcNAc(b1-2)Man(a1-3)[Fuc(a1-3)[Gal(b1-4)]GlcNAc(b1-2)Man(a1-6)]Man(b1-4)GlcNAc(b1-4)[Fuc(a1-6)]GlcNAc
# Procedure, shortened: as §1
# [34] = biological target: Fuc(a1-3)[Gal(b1-4)]GlcNAc(b1-3)Gal(b1-3)[Fuc(a1-4)]GlcNAc
# Procedure, shortened: as §1
# [35] = biological target: Fuc(b1-3)GlcNAc
# Procedure, shortened: as §1
# [36] = biological target: Gal(a1-4)Gal(b1-4)Glc
# Procedure, shortened: as §1
# [37] = biological target: Gal(b1-3)Gal
# Procedure, shortened: as §1
# [38] = biological target: Gal(b1-3)Gal(b1-4)GlcNAc
# Procedure, shortened: as §1
# [39] = biological target: Gal(b1-3)GalNAc(a1-3)[Fuc(a1-2)]Gal(b1-4)Glc
# Procedure, shortened: as §1
# [40] = biological target: Gal(b1-3)GalNAc(b1-3)Gal
# Procedure, shortened: as §1
# [41] = biological target: Gal(b1-3)GalNAc(b1-4)Gal(b1-4)Glc
# Procedure, shortened: as §1
# [42] = biological target: Gal(b1-3)GlcNAc(b1-2)Man(a1-3)[Gal(b1-3)GlcNAc(b1-2)Man(a1-6)]Man(b1-4)GlcNAc(b1-4)GlcNAc
# Procedure, shortened: as §1
# [43] = biological target: Gal(b1-3)GlcNAc(b1-3)Gal(b1-4)[Fuc(a1-3)]GlcNAc
# Procedure, shortened: as §1
# [44] = biological target: Gal(b1-3)[Fuc(a1-4)]GlcNAc(b1-2)Man(a1-3)[Gal(b1-3)[Fuc(a1-4)]GlcNAc(b1-2)Man(a1-6)]Man(b1-4)GlcNAc(b1-4)[Fuc(a1-6)]GlcNAc
# Procedure, shortened: as §1
# [45] = biological target: Gal(b1-3)[Neu5Ac(a2-6)]GalNAc
# Procedure, shortened: as §1
# [46] = biological target: Gal(b1-4)GlcNAc(b1-3)Gal(b1-4)GlcNAc(b1-2)Man(a1-3)[Gal(b1-4)GlcNAc(b1-3)Gal(b1-4)GlcNAc(b1-2)Man(a1-6)]Man(b1-4)GlcNAc(b1-4)GlcNAc
# Procedure, shortened: as §1
# [47] = biological target: Gal(b1-4)GlcNAc(b1-3)Gal(b1-4)GlcNAc(b1-3)Gal(b1-4)GlcNAc(b1-3)Gal(b1-4)GlcNAc(b1-2)[Gal(b1-4)GlcNAc(b1-3)Gal(b1-4)GlcNAc(b1-3)Gal(b1-4)GlcNAc(b1-3)Gal(b1-4)GlcNAc(b1-6)]Man(a1-6)[Gal(b1-4)GlcNAc(b1-3)Gal(b1-4)GlcNAc(b1-3)Gal(b1-4)GlcNAc(b1-3)Gal(b1-4)GlcNAc(b1-2)Man(a1-3)]Man(b1-4)GlcNAc(b1-4)[Fuc(a1-6)]GlcNAc
# Procedure, shortened: as §1
# [48] = biological target: Gal(b1-4)GlcNAc(b1-3)Gal(b1-4)GlcNAc(b1-3)GalNAc
# Procedure, shortened: as §1
# [49] = biological target: Gal(b1-4)GlcNAc(b1-3)Gal(b1-4)[Fuc(a1-3)]GlcNAc(b1-3)Gal(b1-4)[Fuc(a1-3)]GlcNAc
# Procedure, shortened: as §1
# [50] = biological target: Gal(b1-4)GlcNAc(b1-3)[Gal(b1-4)GlcNAc(b1-6)]Gal(b1-4)GlcNAc
# Procedure, shortened: as §1
# [51] = biological target: Gal3S(b1-4)[Fuc(a1-3)]GlcNAc
# Procedure, shortened: as §1
# [52] = biological target: GlcA(b1-3)GlcNAc
# Procedure, shortened: as §1
binder,measurement,setting,value
B1,glycan array binding signal (z-score),[1],-0.327
same,glycan array binding signal (z-score),[2],-0.607
same,glycan array binding signal (z-score),[3],-0.083
same,glycan array binding signal (z-score),[4],-0.482
same,glycan array binding signal (z-score),[5],0.26
same,glycan array binding signal (z-score),[6],-0.468
same,glycan array binding signal (z-score),[7],-0.453
same,glycan array binding signal (z-score),[8],-0.174
same,glycan array binding signal (z-score),[9],0.102
same,glycan array binding signal (z-score),[10],-0.69
same,glycan array binding signal (z-score),[11],-0.3
same,glycan array binding signal (z-score),[12],-0.268
same,glycan array binding signal (z-score),[13],-0.603
same,glycan array binding signal (z-score),[14],0.28
same,glycan array binding signal (z-score),[15],-0.452
same,glycan array binding signal (z-score),[16],0.026
same,glycan array binding signal (z-score),[17],-0.642
same,glycan array binding signal (z-score),[18],-0.633
same,glycan array binding signal (z-score),[19],-0.473
same,glycan array binding signal (z-score),[20],-0.533
same,glycan array binding signal (z-score),[21],-0.414
same,glycan array binding signal (z-score),[22],-0.297
B2,glycan array binding signal (z-score),[23],-0.334
same,glycan array binding signal (z-score),[24],-0.163
same,glycan array binding signal (z-score),[25],-0.233
same,glycan array binding signal (z-score),[26],-0.168
same,glycan array binding signal (z-score),[27],8.8
same,glycan array binding signal (z-score),[28],0.206
same,glycan array binding signal (z-score),[29],-0.397
same,glycan array binding signal (z-score),[30],-0.609
same,glycan array binding signal (z-score),[31],-0.183
same,glycan array binding signal (z-score),[32],4.55
same,glycan array binding signal (z-score),[33],-0.347
same,glycan array binding signal (z-score),[34],-0.484
same,glycan array binding signal (z-score),[35],-0.346
same,glycan array binding signal (z-score),[36],-0.153
same,glycan array binding signal (z-score),[37],3.15
same,glycan array binding signal (z-score),[38],2.81
same,glycan array binding signal (z-score),[39],0.176
same,glycan array binding signal (z-score),[40],6.73
same,glycan array binding signal (z-score),[41],9.88
same,glycan array binding signal (z-score),[42],-0.248
same,glycan array binding signal (z-score),[43],-0.497
same,glycan array binding signal (z-score),[44],-0.165
same,glycan array binding signal (z-score),[45],2.93
same,glycan array binding signal (z-score),[46],4.99
same,glycan array binding signal (z-score),[47],0.09
same,glycan array binding signal (z-score),[48],0.84
same,glycan array binding signal (z-score),[49],-0.249
same,glycan array binding signal (z-score),[50],-0.249
same,glycan array binding signal (z-score),[51],-0.353
same,glycan array binding signal (z-score),[52],-0.457
